Results reported in the supplement of paper PMC10338343.
± gives the standard deviation.

System: MILI (PIWIL2) piRISC loaded with L1MC piRNA (26 nt)
Test: pre-steady-state target cleavage rate (min^-1); guide: L1MC piRNA 5'p-UAACUAAAUACUAUGCAAGCUGUAGG; MIWI and MILI are mouse PIWI proteins and EfPiwi is from a freshwater sponge; tags in brackets are library labels; higher = faster piRNA-guided slicing of the target
Settings: auxiliary factor: none (no GTSF1)
Procedure, shortened: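 Three pooled Cleave-'n-Seq trials supplied the data, with k3 capped at 0.0001 min^-1. In each, […] transcribed, DNA-blocked target RNA library and 1 nM active affinity-purified piRISC with one synthetic guide reacted in HEPES–potassium acetate buffer at 33 °C for 0–8 or 0–960 min, with or without 500 nM GTSF1 partner protein. Uncleaved targets were sequenced and normalised to depth and to weakly complementary targets. A burst-and-steady-state fit provided the pre-steady-state cleavage rate.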
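Further: 1 nM active piRISC with 0.1 nM target library at 33 °C single turnover.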

Sequence	pre-steady-state target cleavage rate
UCCUGGAUGUCGAUCCAUUGUAUUUAGUUA	< 0.0001
UCCUGGAUGUCGAAGCAUGUAUUUAGUUA	< 0.0001
UCCUGGAUCAGCUACCAUAGUAUUUACAAA	< 0.0001
UCCUGGAUGUCGAACCAUAGUAUUAGUUA	< 0.0001
UCCUGGAUGUCGAACGUAUGAUAUUAGUUA	< 0.0001
UCCUGGAUGUCGUUGCAUAGUUUUAAGUUA	0.0042 ± 0.0022
UCCUGGAUGUCGAACGAUAGUAUUUAAGUUA	< 0.0001
